# According to PubChem BioAssay (NCATS):
# Unmarked numbers belong to inactive results. Activity calls are given as the source filed them. Calls follow the shape of the dose curve; as a rule, active = well fitted curve in the direction sought with a large enough effect (not every such curve was filed as active); inconclusive = small, poorly fitted or top-dose-only effect, or effect the other way, or another doubt; inactive = no such curve, though single readings can be large or run the other way.
# Target: Pyruvate kinase PKM (Homo sapiens) (UniProt P14618)
# Sequence (P14618 whole entry, looked up): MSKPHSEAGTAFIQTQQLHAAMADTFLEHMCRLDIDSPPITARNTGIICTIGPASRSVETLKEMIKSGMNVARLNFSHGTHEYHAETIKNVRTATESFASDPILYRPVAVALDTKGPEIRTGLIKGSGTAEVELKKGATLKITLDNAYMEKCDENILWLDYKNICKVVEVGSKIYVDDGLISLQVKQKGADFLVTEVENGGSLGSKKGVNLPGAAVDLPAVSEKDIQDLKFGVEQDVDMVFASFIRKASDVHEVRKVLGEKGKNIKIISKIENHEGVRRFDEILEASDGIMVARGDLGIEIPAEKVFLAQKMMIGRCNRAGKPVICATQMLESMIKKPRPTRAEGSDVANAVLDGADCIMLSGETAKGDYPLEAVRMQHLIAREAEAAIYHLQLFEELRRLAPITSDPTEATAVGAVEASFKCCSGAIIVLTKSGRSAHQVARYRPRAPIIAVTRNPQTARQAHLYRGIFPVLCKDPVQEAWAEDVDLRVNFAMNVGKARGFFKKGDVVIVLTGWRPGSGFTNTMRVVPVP
# Assay: qHTS Assay for Activators of Human Muscle Pyruvate Kinase (AID 954);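 also: 0% = uninhibited enzyme and -100% = no enzyme or full thiadiazolimine inhibition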
# Settings: purified human muscle pyruvate kinase, luciferase-coupled luminescence, 1 h; series mostly up to 57.5 µM; activity change, negative = inhibition: at the top concentration
# Description: NIH Molecular Libraries Screening Centers Network [MLSCN]
# NIH Chemical Genomics Center [NCGC]
# Wael M. Rabeh, Lyudmila Nedyalkova and Hee-Wan Park [Structural Genomics Consortium, 100 College St. Toronto, Ontario, Canada]
# Human pyruvate kinase muscle 2 enzyme was supplied as a highly purified (>95% pure) preparation by the Structural Genomics Consortium in Toronto (Ontario, Canada) and was assayed for its ability to generate ATP from ADP using phosphoenolpyruvate (PEP) as a substrate. ATP generation was detected in a coupled reaction by luciferase-mediated luminescence, an ATP-dependent process. Pyruvate kinase substrates, PEP and ADP, were present in the assay at Km and approximately […]-fold below Km respectively. The enzyme was assayed at an intermediate level of activity to screen for inhibitors and activators.
# NCGC Assay Protocol Summary:
# Three uL of substrate mix (final concentration, 50 mM imidazole pH 7.2, 50 mM KCl, 7 mM MgCl2, 0.5 mM PEP, 0.1 mM ADP, 0.01% Tween 20, 0.05% BSA) was dispensed into 1536 well plates. 23 nL of compound were delivered by a pin tool and 1 uL of enzyme mix (final concentration, 0.1 nM pyruvate kinase, 50 mM imidazole pH 7.2, 0.05% BSA) was added. Plates were incubated at room temperature for 1 hour. Two uL of detection and kinase stop mix (PKLight, Cambrex) was added, the plates centrifuged, and luminescence read by a ViewLux (Perkin Elmer) at 5 second exposure/plate. Data were normalized to the uninhibited and AC100 inhibition (no enzyme or 110 uM N-methyl-2,3-diphenyl-1,2,4-thiadiazol-5-imine; CID: 682802; LOPAC-S-4063). To monitor activation, 0.3 nM pyruvate kinase was included in one control column.
SMILES,"activity change, negative = inhibition [%]",outcome
Oc1ccc(O)cc1,-9.58,–
C[N+]1(CCCCC[N+]2(C)CCCC2)CCCC1,-3.98,–
O=C(O)c1cc2cc(Cc3cccnc3)ccc2o1,-27.6,–
CN1CCC[C@@H]1c1cccnc1,-6.65,–
CCCn1c(=O)[nH]c(=O)c2[nH]cnc21,5.11,–
Oc1cc(O)c2c(c1)O[C@H](c1ccc(O)c(O)c1)[C@H](O)C2,-23.2,–
N[C@@H](Cc1cnc[nH]1)C(=O)O,-3.64,–
CN1[C@@H]2CC[C@H]1CC(OC(=O)c1c[nH]c3ccccc13)C2 (stereo partly drawn),-28.4,–
C[C@]12CC[C@@H]3c4ccc(O)cc4CC[C@H]3[C@@H]1CC[C@@H]2O,5.31,–
CNCCC=C1c2ccccc2CCc2ccccc21,-23.8,–
CCCC1O[C@@H]2C[C@H]3[C@@H]4CCC5=CC(=O)C=C[C@]5(C)[C@H]4[C@@H](O)C[C@]3(C)[C@]2(C(=O)CO)O1 (stereo partly drawn),-2.26,–
O=C1CCC(c2ccc(-n3ccnc3)cc2)=NN1,-12.4,–
Nc1cc(Cl)c(NC2=NCCN2)c(Cl)c1,-20.4,–
CC(C)NC[C@@H](O)COc1cccc2ccccc12,–,inactive
C1CCc2nnnn2CC1,-24.9,–
COc1cc(NS(C)(=O)=O)ccc1Nc1c2ccccc2nc2ccccc12,-23.8,–
C[C@@H]1C(=O)NC2=Nc3cccc(Cl)c3CN21,-14.3,–
CC(C)COC(=O)OCN1C(=O)CN(CCN2CC(=O)N(COC(=O)OCC(C)C)C(=O)C2)CC1=O,-21,–
